From PMC7862700, “An all-to-all approach to the identification of sequence-specific readers for epigenetic DNA modifications on cytosine”

How the values were obtained:
Experiment in all cases: DAPPL (digital affinity profiling via proximity ligation, sequencing); 10 mM Tris-HCl pH 7.5, 50 mM NaCl, 1 mM DTT, 4% glycerol, room temperature, 30 min; GST-TFs on glutathione beads, 16-mer random dsDNA library, 0.1% formaldehyde crosslink after washing; high values mean tight binding
FLI1 = target: T1, FLI1 (Homo sapiens, UniProt Q01543 1-452); details: protein: recombinant; tags: N-terminal GST; dsDNA, one strand shown
T1 sequence: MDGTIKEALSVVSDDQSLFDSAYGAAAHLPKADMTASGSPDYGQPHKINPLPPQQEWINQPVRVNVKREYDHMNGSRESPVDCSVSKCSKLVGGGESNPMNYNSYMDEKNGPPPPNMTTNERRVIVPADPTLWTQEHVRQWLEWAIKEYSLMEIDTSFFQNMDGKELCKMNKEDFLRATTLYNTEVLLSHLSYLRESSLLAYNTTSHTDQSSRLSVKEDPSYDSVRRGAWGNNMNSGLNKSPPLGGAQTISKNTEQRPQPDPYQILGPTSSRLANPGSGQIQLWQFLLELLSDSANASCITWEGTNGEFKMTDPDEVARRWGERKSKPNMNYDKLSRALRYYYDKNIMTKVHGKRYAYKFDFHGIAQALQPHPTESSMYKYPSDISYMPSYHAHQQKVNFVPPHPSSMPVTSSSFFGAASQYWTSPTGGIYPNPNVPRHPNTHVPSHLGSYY
How it was run: (§1)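 Binding signal is given per hexamer as its read frequency for a factor divided by its frequency in the tag-only sample. GST-fused human transcription factors were expressed in yeast, captured on glutathione beads, barcoded with DNA and pooled with that sample, then incubated with 200 nmole of a 16-mer random double-stranded DNA library in Tris/NaCl/DTT/glycerol buffer for 30 min at room temperature. The pools were then washed, crosslinked, proximity-ligated, amplified by PCR and sequenced on an Illumina NextSeq500.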

ELK1 = target: T2, ELK1 (Homo sapiens, UniProt P19419 1-428); details: protein: recombinant; tags: N-terminal GST; dsDNA, one strand shown
T2 sequence: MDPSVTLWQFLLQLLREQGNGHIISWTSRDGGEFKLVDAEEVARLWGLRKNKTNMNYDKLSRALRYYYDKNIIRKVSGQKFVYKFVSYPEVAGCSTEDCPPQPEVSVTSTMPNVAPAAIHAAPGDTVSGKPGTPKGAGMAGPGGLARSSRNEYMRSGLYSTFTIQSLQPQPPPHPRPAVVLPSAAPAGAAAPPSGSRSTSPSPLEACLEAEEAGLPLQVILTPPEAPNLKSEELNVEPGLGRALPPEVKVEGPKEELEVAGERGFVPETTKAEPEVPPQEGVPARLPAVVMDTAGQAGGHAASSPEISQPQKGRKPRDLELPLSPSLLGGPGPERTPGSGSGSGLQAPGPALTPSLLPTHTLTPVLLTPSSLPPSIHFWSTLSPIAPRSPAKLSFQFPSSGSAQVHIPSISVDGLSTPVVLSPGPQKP
How it was run: as §1

GABPA = target: T3, GABPA (Homo sapiens, UniProt Q06546 1-454); details: protein: recombinant; tags: N-terminal GST; dsDNA, one strand shown
T3 sequence: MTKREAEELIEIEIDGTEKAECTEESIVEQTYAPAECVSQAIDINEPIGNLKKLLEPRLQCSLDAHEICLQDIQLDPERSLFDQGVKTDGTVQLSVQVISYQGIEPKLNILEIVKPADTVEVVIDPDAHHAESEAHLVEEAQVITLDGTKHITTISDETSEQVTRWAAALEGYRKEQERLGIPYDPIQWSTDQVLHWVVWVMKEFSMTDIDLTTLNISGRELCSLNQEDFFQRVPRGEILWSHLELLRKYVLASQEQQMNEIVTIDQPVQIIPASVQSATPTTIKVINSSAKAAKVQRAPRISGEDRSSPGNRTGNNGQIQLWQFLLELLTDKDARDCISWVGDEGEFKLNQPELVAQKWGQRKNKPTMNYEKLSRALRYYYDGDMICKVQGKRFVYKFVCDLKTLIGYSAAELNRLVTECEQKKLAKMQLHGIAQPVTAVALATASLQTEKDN
How it was run: as §1

ERG = target: T4, ERG (Homo sapiens, UniProt P11308 1-479); details: protein: recombinant; tags: N-terminal GST; dsDNA, one strand shown
T4 sequence: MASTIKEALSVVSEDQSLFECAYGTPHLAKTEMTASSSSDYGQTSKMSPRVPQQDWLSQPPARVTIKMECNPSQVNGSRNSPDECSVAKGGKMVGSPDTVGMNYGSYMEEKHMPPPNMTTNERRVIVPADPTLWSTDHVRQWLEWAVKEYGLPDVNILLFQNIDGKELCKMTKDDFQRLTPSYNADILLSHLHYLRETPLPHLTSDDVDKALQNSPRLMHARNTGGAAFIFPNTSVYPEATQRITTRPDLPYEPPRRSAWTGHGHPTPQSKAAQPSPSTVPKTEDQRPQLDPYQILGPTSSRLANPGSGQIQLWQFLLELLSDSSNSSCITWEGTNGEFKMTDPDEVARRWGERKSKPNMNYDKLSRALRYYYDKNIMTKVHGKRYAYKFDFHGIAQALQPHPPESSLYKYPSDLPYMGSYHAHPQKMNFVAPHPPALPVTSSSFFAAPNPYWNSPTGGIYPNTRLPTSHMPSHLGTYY
How it was run: as §1

ELF1 = ELF1 (Homo sapiens, UniProt P32519 1-619); details: protein: recombinant; tags: N-terminal GST; dsDNA, one strand shown
How it was run: as §1

EHF = target: T5, EHF (Homo sapiens, UniProt Q9NZC4 1-300); details: protein: recombinant; tags: N-terminal GST; dsDNA, one strand shown
T5 sequence: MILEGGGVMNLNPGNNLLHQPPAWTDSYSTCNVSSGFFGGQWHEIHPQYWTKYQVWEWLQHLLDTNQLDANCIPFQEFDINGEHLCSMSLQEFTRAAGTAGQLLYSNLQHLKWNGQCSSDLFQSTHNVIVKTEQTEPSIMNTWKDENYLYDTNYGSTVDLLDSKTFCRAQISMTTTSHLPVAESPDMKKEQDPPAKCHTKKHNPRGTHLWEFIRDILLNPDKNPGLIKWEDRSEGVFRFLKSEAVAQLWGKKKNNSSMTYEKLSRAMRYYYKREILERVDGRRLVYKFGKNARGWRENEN
How it was run: as §1

SPI1 = SPI1 (Homo sapiens, UniProt P17947 1-270); details: protein: recombinant; tags: N-terminal GST; dsDNA, one strand shown
How it was run: as §1

SPIB = SPIB (Homo sapiens, UniProt Q01892 1-262); details: protein: recombinant; tags: N-terminal GST; dsDNA, one strand shown
How it was run: as §1

ELK3 = target: T6, ELK3 (Homo sapiens, UniProt P41970 1-407); details: protein: recombinant; tags: N-terminal GST; dsDNA, one strand shown
T6 sequence: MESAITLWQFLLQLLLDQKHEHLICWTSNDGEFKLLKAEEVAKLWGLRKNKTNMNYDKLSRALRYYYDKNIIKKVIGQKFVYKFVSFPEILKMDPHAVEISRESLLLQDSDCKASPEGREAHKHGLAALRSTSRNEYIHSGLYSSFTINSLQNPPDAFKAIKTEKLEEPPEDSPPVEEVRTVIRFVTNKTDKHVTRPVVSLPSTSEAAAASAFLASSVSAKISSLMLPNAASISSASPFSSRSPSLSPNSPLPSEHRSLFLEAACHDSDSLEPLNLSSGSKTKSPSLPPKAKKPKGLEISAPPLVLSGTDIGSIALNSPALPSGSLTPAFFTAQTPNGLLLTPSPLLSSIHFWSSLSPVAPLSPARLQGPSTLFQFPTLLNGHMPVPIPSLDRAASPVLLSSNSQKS
How it was run: as §1

FEV = target: T7, FEV (Homo sapiens, UniProt Q99581 1-238); details: protein: recombinant; tags: N-terminal GST; dsDNA, one strand shown
T7 sequence: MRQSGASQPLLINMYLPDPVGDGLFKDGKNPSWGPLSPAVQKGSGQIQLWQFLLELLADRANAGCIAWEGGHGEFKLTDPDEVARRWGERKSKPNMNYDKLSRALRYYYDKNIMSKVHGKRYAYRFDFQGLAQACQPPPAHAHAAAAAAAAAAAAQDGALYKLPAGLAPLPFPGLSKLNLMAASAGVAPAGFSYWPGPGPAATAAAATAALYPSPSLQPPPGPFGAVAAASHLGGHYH
How it was run: as §1

ETV5 = ETV5 (Homo sapiens, UniProt P41161 1-510); details: protein: recombinant; tags: N-terminal GST; dsDNA, one strand shown
How it was run: as §1

HSF1 = HSF1 (Homo sapiens, UniProt Q00613 1-529); details: protein: recombinant; tags: N-terminal GST; chain copies: 3; dsDNA, one strand shown
How it was run: as §1

SPIC = target: T8, SPIC (Homo sapiens, UniProt Q8N5J4 1-248); details: protein: recombinant; tags: N-terminal GST; dsDNA, one strand shown
T8 sequence: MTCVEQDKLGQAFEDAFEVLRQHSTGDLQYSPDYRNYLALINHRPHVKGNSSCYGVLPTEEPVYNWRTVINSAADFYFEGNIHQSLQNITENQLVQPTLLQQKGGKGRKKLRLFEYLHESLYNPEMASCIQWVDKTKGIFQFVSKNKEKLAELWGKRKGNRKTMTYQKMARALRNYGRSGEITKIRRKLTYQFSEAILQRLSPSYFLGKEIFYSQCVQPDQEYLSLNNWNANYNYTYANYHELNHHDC
How it was run: as §1

ELF4 = ELF4 (Homo sapiens, UniProt Q99607 1-663); details: protein: recombinant; tags: N-terminal GST; dsDNA, one strand shown
How it was run: as §1

ELK4 = target: T9, ELK4 (Homo sapiens, UniProt P28324-2 1-405); details: protein: recombinant; tags: N-terminal GST; dsDNA, one strand shown
T9 sequence: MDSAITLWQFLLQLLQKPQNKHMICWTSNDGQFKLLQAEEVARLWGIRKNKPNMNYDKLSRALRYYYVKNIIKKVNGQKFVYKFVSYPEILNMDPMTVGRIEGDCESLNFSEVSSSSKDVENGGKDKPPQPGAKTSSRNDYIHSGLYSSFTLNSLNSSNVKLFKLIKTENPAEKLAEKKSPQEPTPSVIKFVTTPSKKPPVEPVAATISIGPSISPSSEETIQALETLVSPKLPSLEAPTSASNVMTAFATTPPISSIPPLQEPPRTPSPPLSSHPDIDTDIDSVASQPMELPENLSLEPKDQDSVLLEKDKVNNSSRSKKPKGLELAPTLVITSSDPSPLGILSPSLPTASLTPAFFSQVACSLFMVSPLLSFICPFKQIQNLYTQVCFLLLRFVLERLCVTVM
How it was run: as §1

ETV2 = target: T10, ETV2 (Homo sapiens, UniProt O00321 1-342); details: protein: recombinant; tags: N-terminal GST; dsDNA, one strand shown
T10 sequence: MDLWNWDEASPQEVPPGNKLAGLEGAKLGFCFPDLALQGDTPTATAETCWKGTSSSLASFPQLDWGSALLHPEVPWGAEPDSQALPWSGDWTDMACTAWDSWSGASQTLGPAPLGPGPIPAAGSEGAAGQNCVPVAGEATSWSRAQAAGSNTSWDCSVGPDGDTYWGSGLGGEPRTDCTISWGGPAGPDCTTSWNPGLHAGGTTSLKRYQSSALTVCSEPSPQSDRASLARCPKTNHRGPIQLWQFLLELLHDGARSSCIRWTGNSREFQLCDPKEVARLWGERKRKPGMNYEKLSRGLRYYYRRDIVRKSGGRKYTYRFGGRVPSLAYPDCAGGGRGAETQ
How it was run: as §1

ELF3 = target: T11, ELF3 (Homo sapiens, UniProt P78545 1-371); details: protein: recombinant; tags: N-terminal GST; dsDNA, one strand shown
T11 sequence: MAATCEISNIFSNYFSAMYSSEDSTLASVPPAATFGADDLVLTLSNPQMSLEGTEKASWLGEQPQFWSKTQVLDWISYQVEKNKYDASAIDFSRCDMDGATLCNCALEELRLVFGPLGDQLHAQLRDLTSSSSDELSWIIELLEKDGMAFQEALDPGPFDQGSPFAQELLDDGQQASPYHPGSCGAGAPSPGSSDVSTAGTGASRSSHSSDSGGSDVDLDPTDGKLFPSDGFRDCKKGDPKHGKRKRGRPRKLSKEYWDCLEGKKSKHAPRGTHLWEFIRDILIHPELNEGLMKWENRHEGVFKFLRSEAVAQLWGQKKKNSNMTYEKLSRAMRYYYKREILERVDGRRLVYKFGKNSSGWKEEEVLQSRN
How it was run: as §1

CRX = CRX (Homo sapiens, UniProt O43186 1-299); details: protein: recombinant; tags: N-terminal GST; dsDNA, one strand shown
How it was run: as §1

ETV1 = ETV1 (Homo sapiens, UniProt P50549 1-477); details: protein: recombinant; tags: N-terminal GST; dsDNA, one strand shown
How it was run: as §1

ELF4, sequence (Q99607 whole entry): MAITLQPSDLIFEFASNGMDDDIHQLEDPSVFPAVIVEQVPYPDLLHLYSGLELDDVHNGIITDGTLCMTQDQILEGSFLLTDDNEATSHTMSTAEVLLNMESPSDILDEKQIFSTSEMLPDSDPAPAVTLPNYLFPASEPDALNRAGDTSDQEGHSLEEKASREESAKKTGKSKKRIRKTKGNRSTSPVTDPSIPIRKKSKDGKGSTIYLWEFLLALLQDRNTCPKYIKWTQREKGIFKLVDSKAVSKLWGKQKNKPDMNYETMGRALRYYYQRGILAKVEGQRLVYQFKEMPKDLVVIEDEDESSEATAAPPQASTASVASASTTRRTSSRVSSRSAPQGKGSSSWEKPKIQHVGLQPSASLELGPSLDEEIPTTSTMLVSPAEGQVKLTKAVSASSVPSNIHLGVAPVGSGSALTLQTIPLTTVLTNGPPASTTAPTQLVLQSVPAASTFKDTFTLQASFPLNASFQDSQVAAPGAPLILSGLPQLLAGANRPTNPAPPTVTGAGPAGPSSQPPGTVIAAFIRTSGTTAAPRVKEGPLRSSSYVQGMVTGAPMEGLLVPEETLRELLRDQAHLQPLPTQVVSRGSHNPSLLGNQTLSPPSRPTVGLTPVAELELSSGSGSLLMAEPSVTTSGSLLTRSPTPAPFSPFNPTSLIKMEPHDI
ELF1, sequence (P32519 whole entry): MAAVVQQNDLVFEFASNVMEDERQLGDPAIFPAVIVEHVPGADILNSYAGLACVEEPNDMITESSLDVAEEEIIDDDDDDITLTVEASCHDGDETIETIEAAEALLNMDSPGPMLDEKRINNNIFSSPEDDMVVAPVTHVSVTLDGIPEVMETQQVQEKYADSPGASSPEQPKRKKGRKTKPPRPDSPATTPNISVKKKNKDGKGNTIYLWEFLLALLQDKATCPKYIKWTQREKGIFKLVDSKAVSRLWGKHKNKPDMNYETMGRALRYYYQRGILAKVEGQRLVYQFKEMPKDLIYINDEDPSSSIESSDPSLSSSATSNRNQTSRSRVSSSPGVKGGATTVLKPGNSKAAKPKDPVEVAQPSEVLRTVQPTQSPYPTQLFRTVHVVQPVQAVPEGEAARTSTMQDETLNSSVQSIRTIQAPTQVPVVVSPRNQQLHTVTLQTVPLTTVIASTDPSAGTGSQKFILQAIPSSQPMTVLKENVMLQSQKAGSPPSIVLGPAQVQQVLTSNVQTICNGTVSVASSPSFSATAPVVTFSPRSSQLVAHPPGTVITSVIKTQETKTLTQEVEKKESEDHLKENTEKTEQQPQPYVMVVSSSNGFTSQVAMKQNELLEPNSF
CRX, sequence (O43186 whole entry): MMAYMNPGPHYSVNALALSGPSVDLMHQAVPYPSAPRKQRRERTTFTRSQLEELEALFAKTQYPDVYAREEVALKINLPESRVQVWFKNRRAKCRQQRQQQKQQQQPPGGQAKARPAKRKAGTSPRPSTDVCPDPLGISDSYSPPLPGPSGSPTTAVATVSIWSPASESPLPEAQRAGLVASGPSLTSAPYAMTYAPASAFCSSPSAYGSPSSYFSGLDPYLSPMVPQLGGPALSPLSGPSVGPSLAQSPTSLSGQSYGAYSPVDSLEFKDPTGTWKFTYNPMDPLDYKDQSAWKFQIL
SPIB, sequence (Q01892 whole entry): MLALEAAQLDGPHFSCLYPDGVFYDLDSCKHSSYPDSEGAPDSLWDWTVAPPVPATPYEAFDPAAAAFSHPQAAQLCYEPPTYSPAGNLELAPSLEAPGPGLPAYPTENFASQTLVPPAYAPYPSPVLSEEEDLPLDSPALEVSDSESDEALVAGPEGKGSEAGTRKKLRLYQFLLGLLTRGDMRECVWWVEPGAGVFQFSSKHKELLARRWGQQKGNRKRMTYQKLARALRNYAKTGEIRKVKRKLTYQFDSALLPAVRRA
ETV1, sequence (P50549 whole entry): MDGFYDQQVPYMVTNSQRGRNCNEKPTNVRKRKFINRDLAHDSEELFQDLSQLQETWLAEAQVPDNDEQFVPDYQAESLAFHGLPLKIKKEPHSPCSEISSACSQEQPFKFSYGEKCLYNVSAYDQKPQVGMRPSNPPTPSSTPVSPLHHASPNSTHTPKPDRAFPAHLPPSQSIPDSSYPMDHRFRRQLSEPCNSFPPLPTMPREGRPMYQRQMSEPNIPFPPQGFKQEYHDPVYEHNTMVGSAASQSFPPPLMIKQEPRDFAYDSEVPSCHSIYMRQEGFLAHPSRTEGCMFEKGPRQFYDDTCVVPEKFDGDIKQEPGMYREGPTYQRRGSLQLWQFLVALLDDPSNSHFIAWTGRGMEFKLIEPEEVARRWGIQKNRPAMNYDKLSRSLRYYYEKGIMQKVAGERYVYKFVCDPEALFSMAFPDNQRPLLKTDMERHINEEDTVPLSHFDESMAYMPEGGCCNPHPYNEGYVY
HSF1, sequence (Q00613 whole entry): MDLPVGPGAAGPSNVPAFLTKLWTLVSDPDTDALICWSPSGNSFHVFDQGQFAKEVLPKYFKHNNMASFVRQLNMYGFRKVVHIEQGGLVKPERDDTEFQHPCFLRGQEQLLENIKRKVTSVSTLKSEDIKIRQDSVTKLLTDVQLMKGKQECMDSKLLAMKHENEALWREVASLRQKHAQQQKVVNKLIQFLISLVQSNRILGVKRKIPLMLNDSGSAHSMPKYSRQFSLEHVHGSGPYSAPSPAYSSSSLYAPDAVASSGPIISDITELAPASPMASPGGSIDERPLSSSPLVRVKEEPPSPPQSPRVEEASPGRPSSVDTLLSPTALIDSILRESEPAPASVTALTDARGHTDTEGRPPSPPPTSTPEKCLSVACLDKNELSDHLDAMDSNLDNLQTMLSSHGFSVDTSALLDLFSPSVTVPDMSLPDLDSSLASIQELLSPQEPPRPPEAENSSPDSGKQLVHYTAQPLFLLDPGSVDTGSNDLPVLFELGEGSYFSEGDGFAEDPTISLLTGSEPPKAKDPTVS
ETV5, sequence (P41161 whole entry): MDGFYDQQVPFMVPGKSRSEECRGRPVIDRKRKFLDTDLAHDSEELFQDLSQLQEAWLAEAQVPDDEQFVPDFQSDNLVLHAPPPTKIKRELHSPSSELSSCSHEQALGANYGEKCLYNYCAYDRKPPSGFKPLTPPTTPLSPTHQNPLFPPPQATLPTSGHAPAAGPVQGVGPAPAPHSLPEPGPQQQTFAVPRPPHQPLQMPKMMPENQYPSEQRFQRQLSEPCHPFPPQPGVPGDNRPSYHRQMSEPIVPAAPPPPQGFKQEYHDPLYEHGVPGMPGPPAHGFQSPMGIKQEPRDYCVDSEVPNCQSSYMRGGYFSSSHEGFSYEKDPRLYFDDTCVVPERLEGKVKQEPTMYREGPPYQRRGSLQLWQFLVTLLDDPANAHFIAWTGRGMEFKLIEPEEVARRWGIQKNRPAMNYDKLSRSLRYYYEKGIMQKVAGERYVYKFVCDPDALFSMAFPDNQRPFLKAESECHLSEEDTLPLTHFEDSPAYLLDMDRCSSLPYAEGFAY

Which results are given for TGGTTT?
binding signal (FLI1): 1.6 fold enrichment (6-mer frequency, TF over GST control); binding signal (ELK1): 1.44 fold enrichment (6-mer frequency, TF over GST control); binding signal (GABPA): 1.55 fold enrichment (6-mer frequency, TF over GST control); binding signal (ERG): 1.51 fold enrichment (6-mer frequency, TF over GST control); binding signal (ELF1): 1.58 fold enrichment (6-mer frequency, TF over GST control); binding signal (EHF): 1.48 fold enrichment (6-mer frequency, TF over GST control); binding signal (SPI1): 1.66 fold enrichment (6-mer frequency, TF over GST control); binding signal (SPIB): 1.43 fold enrichment (6-mer frequency, TF over GST control); binding signal (ELK3): 1.6 fold enrichment (6-mer frequency, TF over GST control); binding signal (FEV): 1.54 fold enrichment (6-mer frequency, TF over GST control); binding signal (ETV5): 1.71 fold enrichment (6-mer frequency, TF over GST control); binding signal (HSF1): 1.4 fold enrichment (6-mer frequency, TF over GST control); binding signal (SPIC): 1.67 fold enrichment (6-mer frequency, TF over GST control); binding signal (ELF4): 1.54 fold enrichment (6-mer frequency, TF over GST control); binding signal (ELK4): 1.52 fold enrichment (6-mer frequency, TF over GST control); binding signal (ETV2): 1.34 fold enrichment (6-mer frequency, TF over GST control); binding signal (ELF3): 1.5 fold enrichment (6-mer frequency, TF over GST control); binding signal (CRX): 1.5 fold enrichment (6-mer frequency, TF over GST control); binding signal (ETV1): 1.69 fold enrichment (6-mer frequency, TF over GST control)
